FMDV antiviral: blocks foot and mouth disease virus; FMDV antiviral cell-based qHTS; Potency, µM (titrated, usually from 57.9 µM), for the others: top-dose activity change, negative = inhibition, usual class: inhibitors; hit rate 1.2% among 410,000; AID 1159524; calls by dose curve; tested in HEK293T cells; also: read-out not given here; potency is read from the fitted curve at half-maximal effect; nearly all actives have a fitted effect of over 45% in size
HCV inh: HCV inhibition; Huh7.5.1 HCVcc-Cre infection, luciferase reporter, 44 h; Potency, µM (titrated, usually from 41.8 µM), inactives show at the top dose activity change, negative = inhibition, most hits filed as inhibitors; hit rate 3.4% among 340,000; active = well fitted inhibition curve with a large enough effect; inconclusive = small, poorly fitted or top-dose-only effect, or another doubt; inactive = no such curve, though single readings can be large or run the other way; also: potency is read from the fitted curve at half-maximal effect
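Infectious HCV cell culture screen: compound-treated cells (1,000/well, pre-plated 4 h) are infected with HCVcc-Cre at roughly 0.5 moi and grown 44 h. Infection is quantified by luciferase signal after 15 min substrate incubation at room temperature.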
MARV entry inh: Marburg virus entry inhibition; AID 540276; Marburg virus pseudotyped entry inhibition, cell reporter; hit rate 1.8% among 300,000; Potency, µM (top dose mostly 37.8 µM), inactives show at the top dose activity change, negative = inhibition, most hits filed as inhibitors; calls by dose curve; tested in HEK293 cells; also: potency is read from the fitted curve at half-maximal effect
HCMV inh: human cytomegalovirus inhibition. HFF cells, HCMV-luciferase reporter, 72 h; active compounds read low. activity change, negative = inhibition, % at 57.5 µM. hit rate 4.5% among 410,000. AID 1259415; in the data active = activity change below about -60%; inconclusive = no clear call, values can overlap the other calls; inactive = above about -39%
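Compounds were evaluated in HFFs infected with an HCMV luciferase reporter virus (MOI 1 PFU/cell). Luciferase in lysates collected 72 h post infection served as the replication measure.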
Lassa entry inh: inhibitors of Lassa virus binding or cell entry; Lassa virus pseudotype entry inhibition, cell reporter; Potency, µM (titrated, usually from 37.9 µM), for the others: at the highest dose activity change, negative = inhibition, actives largely listed as inhibitors; hit rate 1.2% among 300,000; AID 540256; calls by dose curve; tested in HEK293 cells; also: potency is read from the fitted curve at half-maximal effect; nearly all actives have a fitted effect of over 50% in size
Starred values were filed as active, the others as inactive; u = inconclusive; x = no result given; ! = not active in a repeat; [ ] = remark or other dose. Hits are enriched below; roughly 7.9% of the tested compounds scored in any of these assays. % is scaled to controls: 0 for no effect and ±100 for the full control effect.

SMILES | FMDV antiviral | HCV inh | MARV entry inh | HCMV inh | Lassa entry inh
Cn1cc(-c2coc3c(C(=O)NCc4cccnc4)cccc23)cn1 | -22% | x | x | -10 | x
CN(C)c1ccc(-c2[nH][nH]c(=O)c2NC(=O)c2ccc3ccccc3n2)cc1 | -10% | x | x | -63* | x
N#C/C(=C\c1ccc(Sc2nc3ccccc3[nH]2)o1)c1ccccc1 | u | 10µM* | u | -96* | u
CCCCN(Cc1cc2cc(OC)ccc2[nH]c1=O)S(=O)(=O)c1ccc(C)cc1 | u | 13µM* | x | -70* | x
CCc1ccc(-n2nc3cc(C)c(NC(=O)c4cccc5ccccc45)cc3n2)cc1 | 4% | x | u | 16 | 7%[46.1 µM]
O=C1C=C(N2CCCCC2)C2(CCCCC2)O1 | 7% | -3% | x | 75 | x
CCOc1ccccc1NC(=O)CN1C(=O)COc2ccc(S(=O)(=O)N3CCCCCC3)cc21 | 4% | x | x | -21 | -5%[46.1 µM]
CCOC(=O)[C@]12Cc3cc(C)ccc3[C@H]1N(Cc1ccccc1)C(=O)c1ccccc12 | u | -12%[8.37 µM] | x | -13 | x
CCN(C(=O)c1cn(C)c(=O)c2ccccc12)c1cccc(C)c1 | -5% | x | 14%[46.1 µM] | -1 | u
COc1ccc(OC)c2sc(N(CCCN(C)C)C(=O)c3ccc(S(=O)(=O)N4CCc5ccccc5C4)cc3)nc12 | x | 4µM* | x | x | x
O=C(/C=C/c1cccs1)Nc1nc(-c2ccccc2)cs1 | -47% | 22µM* | u | -15 | 8%
O=C1C=C(Nc2ccc(O)cc2)C(=O)c2ccccc21 | 10% | u | u | 0 | u
COc1ccc(NC(=S)N(Cc2ccccn2)Cc2ccccc2Cl)cc1 | 23% | 13% | 14%[46.1 µM] | 4 | 11%
On1ccccc1=S | u | 6.3µM* | x | -99* | x
C=CC(=O)Nc1ccc(Nc2nc(NC3CCC(N(C)C)CC3)nc3c2ncn3C(C)C)cc1 (centres undefined) | -47% | 1.3µM* | x | x | x
Cc1ccccc1-c1nc(N2CCNCC2)c2ccccc2n1 | -1% | x | x | x | x
CC(C)CO/N=C1\C[C@@H](O)[C@@H](O)[C@@H]2[C@@H]3C(=O)N(C4CCCCC4)C(=O)[C@@H]3CC[C@H]12 | x | x | -20%[14.2 µM] | x | x
CN(Cc1cnn(-c2ccccc2)c1)C(=O)c1cccc(S(=O)(=O)N(C)c2ccccc2)c1 | 0% | x | x | -26 | x
COc1ccc(C(C)=O)cc1COC(=O)c1ccc2c(c1)OCO2 | -9% | -66% | u | 22 | -3%
O=C(c1cc([N+](=O)[O-])ccc1N1CCOCC1)N1CCN(c2ccccc2)CC1 | x | x | x | -87* | x
CC(=O)c1cccc(-c2ccnc3c2CC(C(=O)NCc2ccccc2)O3)c1 (centres undefined) | -9% | x | x | -86* | x
COc1ccccc1CCNC(=O)Cc1c(C)c2c(cc(C)c3c(C)coc32)oc1=O | 27% | x | -8%[46.1 µM] | -16 | 29%[46.1 µM]
CN(Cc1ccccc1)C(=O)COC(=O)Cn1cnc2ccccc21 | -14% | 17% | -18% | 31 | 6%
COC(=O)c1ccc(C2c3[nH]c4ccccc4c3C[C@H]3C(=O)N(C4CCN(Cc5ccccc5)CC4)CC(=O)N23)cc1 (some centres undefined) | 0% | 10µM* | x | -1 | x
O=C(OCc1ccccc1C(F)(F)F)c1cc([N+](=O)[O-])ccc1N1CCOCC1 | -10% | u | u | -12 | u
SMILES | FMDV antiviral | HCV inh | MARV entry inh | HCMV inh | Lassa entry inh
COc1ccc(CNC(=O)c2ccc(N3CCCC3)c(NC(=O)NCc3ccc(C)cc3)c2)cc1 | -22% | x | x | -19 | u
O=C(Nc1ccc(C(F)(F)F)cc1)c1cnc(N2CCN(c3ccccn3)CC2)c2ccccc12 | 7.1µM* | -12% | -5%[46.1 µM] | 37 | -2%
C=C1CCC[C@]2(C)C[C@H]3OC(=O)C(CNC(C)CCCC(C)C)[C@H]3CC12 (some centres undefined) | -19% | u | u | -68* | u
O=C(NCc1ccco1)c1ccc2c(c1)N(Cc1ccccc1)C(=O)c1ccccc1S2 | -4% | x | x | -35 | u
Cc1cc(C(=O)COC(=O)c2ccncc2)c(C)n1Cc1ccco1 | 9% | 1% | -33%[46.1 µM] | -38 | u
COc1ccc(-c2[nH]ncc2C(=O)NCc2ccc(F)cc2)cc1 | -9% | x | -3%[46.1 µM] | 33 | x
C1CCC(C(CC2CCCCN2)C2CCCCC2)CC1 (centres undefined) | -25% | u | u | -99*! | 18µM*
N#Cc1ccc(NC(=O)Nc2cccc(C#N)c2)cc1 | u | 10µM* | x | -40 | x
C/C=C(\C)C(=O)OC1[C@H](OC(C)=O)C2(CO)C(CC1(C)C)C1=CCC3C4(C)CCC(O[C@@H]5O[C@H](C(=O)O)[C@@H](O[C@@H]6O[C@H](CO)[C@@H](O)[C@H](O)[C@H]6O)[C@H](O)[C@H]5O[C@H]5O[C@H](CO)[C@@H](O)[C@H](O)[C@H]5O)[C@](C)(CO)C4CCC3(C)[C@]1(C)C[C@H]2O (some centres undefined) | 28µM* | 3.2µM* | x | x | x

Screening data as filed in PubChem.
